A selection: hits, their analogues and other compounds. The true share with any hit is near 13%.
USP30 inh: inhibitors of human USP30 deubiquitinase; purified USP30, Ub-rhodamine cleavage fluorescence; 47,000 compounds, 5.3% hits; Q70CQ3; AID 1645860; inhibition, % at 25 µM
Target sequence (Q70CQ3 whole entry, looked up): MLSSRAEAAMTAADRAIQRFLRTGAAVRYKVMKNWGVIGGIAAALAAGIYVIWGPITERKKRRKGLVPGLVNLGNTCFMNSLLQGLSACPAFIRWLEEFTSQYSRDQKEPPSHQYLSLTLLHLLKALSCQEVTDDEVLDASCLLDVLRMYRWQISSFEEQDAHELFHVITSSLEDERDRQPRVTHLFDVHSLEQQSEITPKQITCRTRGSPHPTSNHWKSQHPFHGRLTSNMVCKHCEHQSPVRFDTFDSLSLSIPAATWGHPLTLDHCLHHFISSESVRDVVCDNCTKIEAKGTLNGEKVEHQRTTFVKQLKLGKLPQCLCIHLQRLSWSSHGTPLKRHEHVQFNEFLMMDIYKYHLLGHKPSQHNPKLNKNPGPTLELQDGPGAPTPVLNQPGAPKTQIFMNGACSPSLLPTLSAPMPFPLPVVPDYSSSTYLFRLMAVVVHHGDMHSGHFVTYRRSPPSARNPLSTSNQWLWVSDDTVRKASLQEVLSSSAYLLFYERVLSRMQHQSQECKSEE
USP10 block: human USP10 deubiquitinase inhibition; inhibition, % at 20 µM; purified USP10, Ub-rhodamine fluorescence, 60 min; Q14694; AID 1645856; 47,000 compounds, 1.1% hits
USP8 inh: blocks human USP8 ubiquitin-rhodamine cleavage | P40818 | purified USP8, Ub-rhodamine cleavage fluorescence, 30 min | inhibition, % at 20 µM | 47,000 compounds, 4.2% hits
USP17 block: blocks human USP17 ubiquitin-rhodamine cleavage | A8MUK1 | 47,000 compounds, 6.5% hits | purified USP17, Ub-rhodamine cleavage fluorescence, 3 h | inhibition, % at 50 µM
USP28 block: human USP28 deubiquitinase inhibition; Q96RU2; purified USP28, Ub-rhodamine cleavage fluorescence, 30 min; inhibition, % at 25 µM; 47,000 compounds, 3% hits; AID 1645857
Starred values were filed as active, the others as inactive; nt = no result shown. Rule as the data show it: active = inhibition above about 30%; inactive = the rest.

SMILES	USP30 inh	USP10 block	USP8 inh	USP17 block	USP28 block
O=C(Nc1ccc2cn[nH]c2c1)c1cc(-c2ccco2)on1	-215	-1	41*	-2	-38
CC(OC(=O)c1c2c(nc3ccccc13)CCCC2)C(=O)Nc1ccc(N(C)C)cc1 (stereo not drawn)	-56	14	0	40*	-12
COc1ccc(NS(=O)(=O)c2cc(NC(=O)C3CC3)ccc2N2CCCCC2)cc1	6	11	-5	-3	2
CS(=O)(=O)Nc1cccc(CNC(=O)c2nc(-c3ccccc3)n(-c3ccccc3)n2)c1	10	1	38*	13	-2
Cc1ccc(NC(=O)Cn2cc(C(=O)c3ccccc3)c(=O)c3cc(C)ccc32)cc1	12	44*	83*	20	7
CCOc1ccccc1C(=O)Nc1ccc(-c2nccs2)cc1	31*	5	-20	13	5
COC(=O)c1ccc(N2CCN(C(C)=O)CC2)c(NC(=O)C(c2ccccc2)c2ccccc2)c1	18	-3	12	21	28
Cc1cccc(NC(=O)CSc2ncnc3c2sc2nc(CC(C)C)c4c(c23)CCC4)c1	34*	4	6	74*	9
COc1ccc(CC(=O)Nc2cc(F)c3nc(N4CCOCC4)ccc3c2)cc1	-18	3	49*	-4	-18
Nc1c(C(=O)NCC2CCCO2)nnn1-c1ccccc1Cl (stereo not drawn)	28	2	32*	17	10
Nc1ccccc1SCc1noc(-c2cccs2)n1	-11	-1	-18	-8	73*
CCOC(=O)c1ccc(-n2c(CN3CCN(c4cc(C)ccc4C)CC3)nc3ccc([N+](=O)[O-])cc3c2=O)cc1	30*	6	20	12	12
Cc1cc(Br)c2nc(-c3cccc(C(F)(F)F)c3)oc(=O)c2c1	13	3	4	15	5
COc1ccc(C2CC(=O)N(CC(=O)c3ccccc3)c3ccccc3S2(=O)=O)cc1OC (stereo not drawn)	16	-4	-71	1	2
O=C(Nc1ccc(F)cc1F)N1CCC(n2c(=O)[nH]c3ccccc32)CC1	nt	1	2	9	nt
N#Cc1ccc(NC(=O)c2cccc(OCc3ccccc3)c2)cc1	-1	2	0	3	22
COc1ccc2c(c1)CCc1c-2n[nH]c1C(=O)NCCN1CCOCC1	3	0	1	10	5
O=C(COc1ccc(Cl)cc1)Nc1ccc2c(c1)CCC(=O)N2Cc1ccccc1	11	7	12	3	3
CCOc1ncccc1C(=O)Nc1ccnn1Cc1ccccc1	-12	50*	1	-10	-2
Cc1c(C(=O)N2CCCC2)nnn1-c1cccc2c1CCN(c1ccc(C#N)cn1)C2	2	4	0	-5	-1
O=C(NCCN1CCOCC1)c1[nH]nc2c1CCc1ccccc1-2	-1	1	-3	-3	17
Fc1ccc(-c2cnc([C@@H]3COCCN3C3CCNCC3)[nH]2)c(F)c1	-28	0	20	10	7
CCS(=O)(=O)N1CCc2cc(C(=O)Nc3ccc4c(c3)OCCO4)ccc21	4	-2	4	5	93*
CCOc1ccccc1NC(=O)C1CC(=O)NC(Nc2ccccc2)=N1 (stereo not drawn)	12	0	1	-7	10
CCN1CCC2(CC1)N=C(c1ccccc1)CC(c1cccc(OC)c1O)N2 (stereo not drawn)	-53	-8	60*	4	-2
SMILES	USP30 inh	USP10 block	USP8 inh	USP17 block	USP28 block
Cc1cccc(/C=C/c2nc3ccc([N+](=O)[O-])cc3s2)c1	-59	4	87*	43*	-10
CC1CCN(C(=O)Cn2cc(SCC(=O)Nc3ccc4c(c3)OCCO4)c3ccccc32)CC1	6	0	-55	0	38*
COc1ccc(-c2nnc(SCC(=O)Nc3ccc4[nH]c(=O)[nH]c4c3)n2C)cc1	5	-2	38*	13	1
CC(=O)Nc1ccc(S(=O)(=O)N(C)CC(=O)Nc2ccccc2N2CCN(C)CC2)cc1	0	-4	-5	-6	-15
COc1cccc(NC(=O)c2ccc(F)cc2Cl)c1	3	-2	1	0	54*
Cn1c(=O)c2c(-c3ccncc3)cc(-c3ccccc3)nc2n(C)c1=O	9	-2	13	10	0
O=C(CSc1ncccc1-c1noc(C2CCC2)n1)N1CCCCC1	11	3	5	16	17
O=c1sc2ccccc2c(=O)n1Cc1cccc(C(F)(F)F)c1	1	4	0	2	83*
Cn1c(CCN2CCCCC2)nc2cc(NC(=O)c3ccc(Cl)cc3)ccc21	-17	-10	6	33*	9
CCOC(=O)c1cnc(-c2ccccc2)nc1NC1CCCCC1	-5	2	0	-6	-8
Cc1cccc2cc(-c3noc(-c4cccnc4)n3)c(=O)[nH]c12	24	-1	-1	20	-2
CC(C)N1CCN(c2ccc3ccc(C(=O)NCCc4ccncc4)cn23)CC1	-227	-2	-52	-51	-54
Cc1nc(-c2ncc[nH]2)cc(C2CCN(C(=O)c3scnc3C)CC2)n1	-1	4	1	-2	-6
Cc1cc(C)n2nc(NCc3cccc(Cl)c3)nc2n1	10	1	15	0	32*
CCn1ccc2c(cc(C(=O)Nc3ccccc3C)n2C)c1=O	-1	2	1	nt	16
COc1ccc(C(=O)Nc2ccc3c(c2)OCCCO3)cn1	4	1	-11	0	32*
Cc1cccc(C)c1NC(=O)Cn1cccc(S(=O)(=O)N2CCC(C)CC2)c1=O	-68	-2	-2	-22	-17
N#Cc1c(Cl)cccc1Oc1ccc(S(=O)(=O)N2CCC(O)CC2)cc1	18	-1	0	66*	17
O=C(COc1cccc(N2CCCC2=O)c1)NCc1ccc2c(c1)OCO2	4	7	7	4	7
CCOc1ccccc1NC(=O)c1ccc(-n2nnnc2SC)cc1	-28	4	3	26	-6
CC1CC1c1nnc(C2(c3ccc(F)cc3)CCOCC2)o1 (stereo not drawn)	-11	-1	-4	-6	-4
COCCN1C(=O)c2ccccc2C(C(=O)Nc2ccc3c(c2)OCO3)C12CCCC2 (stereo not drawn)	9	0	69*	45*	23
C[C@H](NC(=O)[C@@H]1Cc2c([nH]c3ccccc23)C2c3ccccc3C(=O)N21)C(=O)NCc1ccc2c(c1)OCO2 (stereo partly drawn)	-49	-6	28	34*	10
Cc1nn(C)c2c1[C@@H](c1ccc(F)c(Br)c1)[C@H](NC(=O)c1ccccc1)C(=O)N2	-29	0	-20	-11	71*
Cc1ccc(NS(=O)(=O)c2ccc(-c3cc(C)no3)s2)c(Cl)c1	22	14	29	25	23

Screens: PubChem BioAssay, Buhrlage Lab, Dana-Farber Cancer Institute and Novartis Institutes for BioMedical Research (Cambridge, Mass)
